Compound activity deposited in PubChem by National Center for Advancing Translational Sciences (NCATS).
The list is not random: actives were taken first. Their share in the collection is about 21%.
Pf growth 48h = P. falciparum growth inhibition at 48 hours (one generation); AID 504832; Potency, µM (highest dose often 28.7 µM), without a hit: top-dose activity change, negative = inhibition, actives largely listed as inhibitors; 310,000 tested, 5.9% active; P. falciparum luciferase growth in erythrocytes, 48 h; further: potency means the concentration at half of the fitted maximal effect; on the % scale 0 is the no-effect control and ±100 the full control effect
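Luminescence readout; reporter = integrated firefly luciferase in P. falciparum. RBC culture at 2% hematocrit, 0.1% parasitemia final, 37 C/5% CO2; decreased signal taken as growth inhibition.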
AMA1 RON2 block = AMA1-RON2 (P. falciparum) interaction inhibition; AID 720542; Potency, µM (doses to about 58.2 µM), without a hit: top-dose activity change, negative = inhibition, usual class: inhibitors; AlphaScreen AMA1-biotinylated RON2 peptide binding; 360,000 tested, 0.2% active;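 further: potency means the concentration at half of the fitted maximal effect; 0% = vehicle wells and -100% = peptide control; nearly all actives have a fitted effect of over 45% in size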
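AMA1 (3D7) with his tag at 25 nM final met compounds first, then biotinylated RON2 peptide at 25 nM; detection used donor plus acceptor beads, 10 µg/mL apiece, read by AlphaScreen after 30 min at room temperature.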
HCV inhibitor = HCV inhibition. Potency, µM (top dose mostly 41.8 µM), for the others: top-dose activity change, negative = inhibition, usual class: inhibitors. Huh7.5.1 HCVcc-Cre infection, luciferase reporter, 44 h. 340,000 tested, 3.4% active; further: potency means the concentration at half of the fitted maximal effect; on the % scale 0 is the no-effect control and ±100 the full control effect
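A cell-based infection assay in which seeded cells (1,000 per well) receive test compound after 4 h, are inoculated with HCVcc-Cre at approximately 0.5 moi, and are incubated 44 h before luminescence detection.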
CHX counter = counter-screen hit for Shiga toxin inhibitors, cycloheximide | cell reporter, cycloheximide protein synthesis inhibition counterscreen | max response, % | 300,000 tested, 12% active | AID 2314; in the data active means max response mostly above about 13%, no sharp cut-off; inactive means mostly below about 14%; further: read at 38.3 µM for the half of the compounds with a filed dose; 0% is about no effect
Shiga toxin inh = inhibitors of Shiga toxin in Vero cells; Vero cells, Shiga toxin protein synthesis inhibition reporter; inhibition, % at 38.7 µM; 290,000 tested, 9.2% active; in the data active means inhibition mostly above about 28%, no sharp cut-off; inactive means mostly below about 43%; further: 0% is about no effect
Pf growth 96h = inhibits malaria parasite growth, 96 h; 320,000 tested, 6.9% active; Potency, µM (top dose mostly 28.7 µM), without a hit: at the highest dose activity change, negative = inhibition, actives largely listed as inhibitors; AID 504834; P. falciparum luciferase reporter growth, 96 h; further: potency means the concentration at half of the fitted maximal effect; on the % scale 0 is the no-effect control and ±100 the full control effect
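Two-generation exposure (96 h) targets delayed-death phenotype. Reporter parasites carrying integrated firefly luciferase, in red cells at 2% hematocrit and 0.05% parasitemia final, kept at 37 C, 5% CO2; luminescence loss indicates inhibition.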
* marks the source's active call; other numbers are inactive results; ! = not confirmed by another sample; [ ] = another dose, or the depositor's remark. Unless noted, the call rests on the fitted dose curve; in most records, active means well fitted curve in the direction sought with a large enough effect; inconclusive means small, poorly fitted or top-dose-only effect, or another doubt; inactive means no such curve, though single readings can be large; an effect the other way counts as inactive or inconclusive.

How did FC(F)Oc1ccc(C2N=C(c3ccccc3)NO2)cc1 (stereo unspecified) do in these assays?
Pf growth 48h: 122.9%; AMA1 RON2 block: 20.7%; HCV inhibitor: -14.2%; CHX counter: 45.4*; Shiga toxin inh: 78.6*; Pf growth 96h: 191.3%

Results for CCN(CC)CCn1c(=S)[nH]c2cc3c(cc2c1=O)OCO3 ?
Pf growth 48h: 42.6%; AMA1 RON2 block: -2.5%; HCV inhibitor: -0.8%; CHX counter: -3.4; Shiga toxin inh: -21.9; Pf growth 96h: 10.4µM*

How did CCOC(=O)c1cccc(-n2c(C)nc3ccccc3c2=O)c1 do in these assays?
Pf growth 48h: 17.6%; AMA1 RON2 block: 1.8%; HCV inhibitor: 7.1%; CHX counter: -5.7; Shiga toxin inh: -18.3; Pf growth 96h: 9.28µM*

How did COc1ccc(-c2csc(C3=C(O)CN(CCCN4CCCC4=O)C3=N)n2)cc1OC do in these assays?
Pf growth 48h: -0.6%; AMA1 RON2 block: 24.2%; HCV inhibitor: 4.9%; CHX counter: 12.2; Shiga toxin inh: 20.4; Pf growth 96h: 9.3%

How did Cn1c(CNc2ccc(Br)cc2)nc2ccccc21 do in these assays?
Pf growth 48h: 34.1%; AMA1 RON2 block: 1.3%; HCV inhibitor: -16.6%; CHX counter: 39.7*; Shiga toxin inh: 114.0*; Pf growth 96h: 17.7%

How did NC(=O)CN1C(=O)C(=O)N(Cc2cccc(C(F)(F)F)c2)C1=O do in these assays?
Pf growth 48h: -7.1%[0.00184 µM]; AMA1 RON2 block: -4.8%; HCV inhibitor: 9.1%; CHX counter: 4.9; Shiga toxin inh: 1.7; Pf growth 96h: 48.3%

How did COc1ccccc1NS(=O)(=O)c1cccc(NC(=O)c2cncc(Br)c2)c1 do in these assays?
AMA1 RON2 block: 31.6%; HCV inhibitor: 12.6µM*

Results for CCC(C)n1c(NC(=O)c2ccccc2)c(C#N)c2nc3ccccc3nc21 (stereo unspecified) ?
Pf growth 48h: 3.7µM*; AMA1 RON2 block: 25.6%; HCV inhibitor: inconclusive; CHX counter: -1.8; Shiga toxin inh: -13.7; Pf growth 96h: 2.94µM*

How did CC(C)Cn1c(SCC(=O)Nc2ncccn2)nc2ccccc21 do in these assays?
Pf growth 48h: 0.0%; AMA1 RON2 block: 0.0%; HCV inhibitor: -10.6%; CHX counter: 5.3; Shiga toxin inh: 16.7; Pf growth 96h: 9.9%

What do the screens show for `CC(C)=CCC1C(=O)N(c2ccccc2)N(c2ccccc2)C1=O`?
Pf growth 48h: inconclusive; Pf growth 96h: 7.57µM*

How did Cc1ccc(NC(=O)Cn2c(=O)oc3ccccc32)c(C)c1 do in these assays?
Pf growth 48h: -1.7%; AMA1 RON2 block: 1.5%; HCV inhibitor: 19.6%; CHX counter: -3.6; Pf growth 96h: inconclusive

What do the screens show for `CCCc1nnc(SCC(=O)Nc2nccs2)o1`?
Pf growth 48h: 9.28µM*; AMA1 RON2 block: 102.5%; HCV inhibitor: 3.9%; CHX counter: -1.9; Shiga toxin inh: -2.7; Pf growth 96h: 8.5%

Results for COc1cccc(NC(=O)CN(C)C(=O)c2cc(-c3ccc(C)o3)nc3ccccc23)c1 ?
Pf growth 48h: 11.7µM*; AMA1 RON2 block: -5.8%; HCV inhibitor: inconclusive; Pf growth 96h: 9.28µM*

Results for S=c1[nH]nc(-c2ccccn2)n1/N=C/c1ccc(-c2ccccc2Br)o1 ?
Pf growth 48h: 15.0%; AMA1 RON2 block: -11.1%; HCV inhibitor: 3.2%; CHX counter: 7.4; Shiga toxin inh: 9.8; Pf growth 96h: 28.7%

How did CCN(CC(=O)Nc1c(F)cccc1F)C(=O)c1ccc2c(c1)C(=O)N(c1ccccc1C)C2=O do in these assays?
AMA1 RON2 block: 30.6%

What do the screens show for `Cc1ncc([N+](=O)[O-])n1CC(=O)Nc1ccccc1Cl`?
AMA1 RON2 block: -12.0%

What do the screens show for `CCCCCC(=O)Nc1ccc(N2CCN(C(=O)CCC)CC2)cc1`?
Pf growth 48h: -13.5%; AMA1 RON2 block: -4.8%; HCV inhibitor: -0.1%; CHX counter: 6.8; Shiga toxin inh: -2.7; Pf growth 96h: 14.4%

Results for CCNC(=O)C1(C)CCCN(C(=O)c2ccccc2Br)C1 (stereo unspecified) ?
AMA1 RON2 block: 6.7%

How did O=C(Oc1ccc(-c2nnco2)cc1)N1CCCCC1 do in these assays?
Pf growth 48h: 40.2%; AMA1 RON2 block: 23.7%; HCV inhibitor: 4.1%; CHX counter: 24.9*; Shiga toxin inh: 35.4*

What do the screens show for `Nc1nonc1-n1nnc(C(=O)N/N=C/c2cccc(F)c2)c1-c1ccccc1`?
Pf growth 48h: 5.22µM*; AMA1 RON2 block: 12.9%; HCV inhibitor: -18.4%; CHX counter: -2.7; Shiga toxin inh: -1.2; Pf growth 96h: inconclusive

What do the screens show for `CCC(=O)Nc1ccc(N2CCN(Cc3ccccc3F)CC2)cc1`?
Pf growth 48h: inconclusive; AMA1 RON2 block: -5.3%; HCV inhibitor: -4.0%; CHX counter: -2.8; Shiga toxin inh: -10.6; Pf growth 96h: 9.28µM*

What do the screens show for `CC(C)(C)C(=O)N1CCN(c2ccc(NC(=O)c3ccc([N+](=O)[O-])o3)cc2)CC1`?
Pf growth 48h: inconclusive; AMA1 RON2 block: -16.2%; HCV inhibitor: inconclusive; CHX counter: 51.9*; Shiga toxin inh: 39.3*; Pf growth 96h: 7.38µM*

How did CCN(C(=O)c1ccc2c(SCC(=O)O)c3c(nc2c1)CCC3)c1cc(Cl)ccc1OC do in these assays?
Pf growth 48h: inconclusive; AMA1 RON2 block: 1.5%; HCV inhibitor: 18.3%; CHX counter: -5.9; Shiga toxin inh: -5.4; Pf growth 96h: 58.0%

Results for O=C(CN1C(=O)c2ccc([N+](=O)[O-])cc2C1=O)Nc1cc(S(=O)(=O)N2CCOCC2)ccc1Cl ?
Pf growth 48h: 49.4%; AMA1 RON2 block: 59.1%; HCV inhibitor: 16.2%; Pf growth 96h: 0.0%

How did CCOc1ccccc1N1C(=O)c2ccc(S(=O)(=O)c3ccc(C(=O)O)cc3)cc2C1=O do in these assays?
Pf growth 48h: 20.4%; AMA1 RON2 block: 19.8%; HCV inhibitor: 3.8%; CHX counter: -4.8; Shiga toxin inh: -15.0; Pf growth 96h: 0.165µM*

What do the screens show for `CCCn1c(SCC(=O)N(C)CC(=O)Nc2ccc(Cl)cc2)n[nH]c1=O`?
Pf growth 48h: inconclusive; AMA1 RON2 block: -8.1%; HCV inhibitor: -10.9%; Pf growth 96h: -2.5%

What do the screens show for `c1ccc(-c2cnnc(N3CCOCC3)n2)cc1`?
Pf growth 48h: 32.6%; AMA1 RON2 block: -4.6%; HCV inhibitor: -19.6%; CHX counter: 63.1*; Shiga toxin inh: 68.2*; Pf growth 96h: -14.5%

What do the screens show for `C=CCn1c(COc2cccc(C)c2)nnc1SCn1nnc2ccccc2c1=O`?
Pf growth 48h: -3.7%; AMA1 RON2 block: -4.8%; HCV inhibitor: 5.0%; CHX counter: 13.5*; Shiga toxin inh: 28.9; Pf growth 96h: -15.9%
